Measured values taken from PubChem BioAssay (EPA / NIEHS).
Records with an inconclusive call do not appear. The source made the active and inactive calls. Rule for the calls, unless noted: active = hit-call score of the fitted dose curve at least 0.9, where 1 is the maximum; inconclusive = response in the unintended direction; inactive = score below 0.9.

Tests used:
[1] = TOX21_p53_BLA_p2_viability: Viability Assessment in the Tox21 HCT-116 p53 Agonism Beta-lactamase Assay, Phase 2 (AID 2283591);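 note: compound exposure lasted 16 h at 37 °C; actives lower the ATP signal meaning cytotoxicity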
Procedure, shortened: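 HCT116 p53-bla cells, 4000/well, dosed after 5 h plating (217-fold dilution of DMSO stocks) and incubated 16 h at 37C. Viability taken as cellular ATP by CellTiter-Glo luminescence after 30 min RT; signal loss marks cytotoxicity.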

[2] = target: Cellular tumor antigen p53 (Homo sapiens) (UniProt P04637); test: TOX21_p53_BLA_p3_ratio: Tox21 HCT-116 p53 Agonism Beta-lactamase Assay, Ratio, Phase 3 (AID 2283596)
Procedure, shortened: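 HCT116 p53-bla cells (4000/well) given compound in DMSO (217-fold dilution) after 5 h, incubated 16 h at 37C. CCF4-AM substrate 2 h at room temperature; 460/530 nm emission ratio, gain fitted against DMSO.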

[3] = TOX21_p53_BLA_p4_viability: Viability Assessment in the Tox21 HCT-116 p53 Agonism Beta-lactamase Assay, Phase 4 (AID 2283597);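 note: hits lower the luminescence signal meaning cytotoxicity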
Procedure, shortened: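 Cells plated, 5 h pre-incubation; DMSO compounds pinned (217-fold dilution); 16 h, 37C/5% CO2; CCF4-AM 2 h RT; CellTiter-Glo 30 min RT; luminescence read.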

[4] = target: Cellular tumor antigen p53 (Homo sapiens) (UniProt P04637); test: TOX21_p53_BLA_p4_ratio: Tox21 HCT-116 p53 Agonism Beta-lactamase Assay, Ratio, Phase 4 (AID 2283601)
Procedure, shortened: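 HCT-116 p53 beta-lactamase reporter cells (4000/well) preincubated 5 h, then compound (217-fold dilution of DMSO stock) for 16 h at 37C. CCF4-AM substrate added 2 h at room temperature; 460/530 nm emission ratio fitted upward versus DMSO.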

[5] = target: Cellular tumor antigen p53 (Homo sapiens) (UniProt P04637); test: TOX21_p53_BLA_p5_ratio: Tox21 HCT-116 p53 Agonism Beta-lactamase Assay, Ratio, Phase 5 (AID 2283599)
Procedure, shortened: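 HCT-116 p53-bla cells (4000/well) plated 5 h, dosed with compound (217-fold DMSO dilution) for 16 h at 37 C; CCF4-AM substrate 2 h at room temperature. Activity is the 460/530 nm emission ratio (405 nm excitation), fitted in gain-of-signal direction versus DMSO.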

[6] = TOX21_p53_BLA_p5_viability: Viability Assessment in the Tox21 HCT-116 p53 Agonism Beta-lactamase Assay, Phase 5 (AID 2283600)
Procedure, shortened: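 4000 cells/well; 5 h pre-incubation; DMSO compounds pin-transferred, 217-fold dilution; 16 h, 37C/5% CO2; CCF4-AM 2 h RT; CellTiter-Glo 30 min RT; luminescence.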

[7] = CCTE_Harrill_HTTr_Viability_MCF7: CCTE's 6-hour Cell Viability Assessment for the High-Throughput Transcriptomics (HTTr) Platform, in MCF-7 cells cultured in DMEM + 10% fetal bovine serum, Harrill Lab (AID 2284010; active = hit-call score of the fitted dose curve at least 0.9, where 1 is the maximum; inactive = score below 0.9)
Procedure, shortened: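 Membrane integrity was scored by high-content imaging of propidium iodide dye exclusion after a 6 h exposure across an eight-point dilution series. Data were fitted bidirectionally relative to DMSO as negative control and baseline.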

[8] = CCTE_Harrill_HTTr_Apoptosis_MCF7: CCTE's 6-hour Apoptosis Assessment for the High-Throughput Transcriptomics (HTTr) Platform, in MCF-7 cells cultured in DMEM + 10% fetal bovine serum, Harrill Lab (AID 2284011; active = hit-call score of the fitted dose curve at least 0.9, where 1 is the maximum; inactive = score below 0.9)
Procedure, shortened: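 MCF-7 (DMEM + 10% FBS), 384-well; 8-pt dilution series, 6 h chemical exposure; caspase-3/7 activation via CellEvent Caspase 3/7 Green, HCI; bidirectional fit vs DMSO.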

[9] = CCTE_Harrill_HTTr_CellCount_MCF7: CCTE's Cell Proliferation Assessment for the High-Throughput Transcriptomics (HTTr) Platform, Harrill Lab (AID 2284012);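 note: cells exposed to compound for six hours; intended direction is loss of nuclei count meaning fewer cells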
Procedure, shortened: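 MCF-7 cells were exposed for 6 h to an eight-point dilution series; Hoechst-labeled nuclei were counted by high content imaging. Curves were fitted bidirectionally against DMSO as negative control and baseline, with signal loss indicating reduced cell count.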

Measured: outcome

Chain of Cellular tumor antigen p53 (Homo sapiens) (P04637 whole entry, looked up): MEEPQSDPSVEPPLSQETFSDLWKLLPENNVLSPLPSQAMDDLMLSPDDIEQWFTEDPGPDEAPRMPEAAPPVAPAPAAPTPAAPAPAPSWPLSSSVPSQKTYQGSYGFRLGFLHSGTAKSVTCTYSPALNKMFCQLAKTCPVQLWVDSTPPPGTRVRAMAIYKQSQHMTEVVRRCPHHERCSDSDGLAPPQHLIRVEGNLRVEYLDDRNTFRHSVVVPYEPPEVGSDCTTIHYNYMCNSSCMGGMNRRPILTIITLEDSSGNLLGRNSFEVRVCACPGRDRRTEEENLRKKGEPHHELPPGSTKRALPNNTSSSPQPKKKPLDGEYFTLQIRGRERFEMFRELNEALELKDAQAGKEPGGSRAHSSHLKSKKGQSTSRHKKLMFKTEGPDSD

CC[N+](CC)(CCNC(=O)C(=O)NCC[N+](CC)(CC)Cc1ccccc1Cl)Cc1ccccc1Cl
inactive: [1] | [2] | [3] | [4]

CS(=O)(=O)OCCCNCCCOS(C)(=O)=O
not listed: [7] | [8] | [9]
inactive: all other assays above

CCC(C)SSC(C)CC (configuration not stated)
not listed: [7] | [8] | [9]
inactive: all other assays above

ClCC=CCCl
inactive: [1] | [2] | [3] | [5] | [4]

CC12CC3CC(C)(C1)CC(N)(C3)C2
inactive: [1] | [2] | [3] | [5] | [4]

OCC1(CO)COCOC1
inactive: [1] | [2] | [5] | [6] | [4]

CCOc1ccc(NC(=S)Nc2ccc(OCC)cc2)cc1
inactive: [1] | [2] | [3] | [4]

ClC1=C(Cl)C1(Cl)Cl
inactive: [1] | [2] | [3] | [4]

C=CC[N+]1([C@H]2C[C@H]3[C@@H]4CC[C@H]5C[C@H](OC(C)=O)[C@@H](N6CCCCC6)C[C@]5(C)[C@H]4CC[C@]3(C)[C@H]2OC(=O)CC)CCCCC1
inactive: [1] | [2] | [3] | [6] | [4]

COC(=O)C(CN)c1c[nH]c2ccc(OC)cc12 (configuration not stated)
inactive: [1] | [2] | [5] | [6] | [4]

Cc1cccc(C)c1NC(=O)C1CCCCN1C (configuration not stated)
inactive: [1] | [2] | [5] | [6]

CCCCCCCCCCCCCCCCSCC(COC)COP(=O)([O-])OCC[N+](C)(C)C (configuration not stated)
inactive: [1] | [2] | [3] | [4]

O=C(Nc1cccc2c(=O)cc(-c3nn[nH]n3)oc12)c1ccc(OCCCCc2ccccc2)cc1
inactive: [1] | [2] | [3] | [6]

Cc1ncc(CO)c(C=O)c1O
not listed: [7] | [8] | [9]
inactive: all other assays above

O=C1OC(CN2CCOCC2)CN1N=Cc1ccc([N+](=O)[O-])o1 (configuration not stated)
inactive: [1] | [2] | [5] | [6] | [4]

CC(C)CCCC(C)NC(C)C (configuration not stated)
inactive: [1] | [2] | [5]

CC(O)CN(CCCN(C)C)CCCN(C)C (configuration not stated)
inactive: [1] | [2] | [5] | [6] | [4]

CCO[Si](OCC)(OCC)OCC
inactive: [1] | [2] | [3] | [5] | [4]

NC(=O)NC(=O)Cc1ccccc1
inactive: [1] | [2] | [3] | [5] | [4]

O=C(O)c1c(Cl)cccc1Cl
not listed: [7] | [8] | [9]
inactive: all other assays above

O=C1OC(=O)c2ccccc21
inactive: [1] | [2] | [3] | [6] | [4]

CN(C)CCCN1c2ccccc2C(C)(C)c2ccccc21
inactive: [1] | [2] | [5]

CCN(CC)CCOC(=O)C(Cc1cccc2ccccc12)CC1CCCO1 (configuration not stated)
inactive: [1] | [2] | [3] | [4]

CC(=C(CCOC(=O)C(C)C)SSC(CCOC(=O)C(C)C)=C(C)N(C=O)Cc1cnc(C)nc1N)N(C=O)Cc1cnc(C)nc1N
inactive: [1] | [2] | [3] | [6] | [4]

Cn1c(=O)c2c(ncn2CC(O)CO)n(C)c1=O (configuration not stated)
inactive: [1] | [2] | [3] | [5] | [4]

C[N+](C)(C)CC[N+]1(C)Cc2c(Cl)c(Cl)c(Cl)c(Cl)c2C1
not listed: [7] | [8] | [9]
inactive: all other assays above

CC[C@H](CC[C@@H](C)[C@H]1CC[C@H]2[C@@H]3CC=C4C[C@@H](O)CC[C@]4(C)[C@H]3CC[C@]12C)C(C)C
inactive: all assays above

O=C(O)CNC(=O)c1ccccc1I
inactive: [1] | [2] | [5] | [6]

CC(O)CO (configuration not stated) (tested in a mixture with another compound)
inactive: [1] | [2] | [3] | [4]

C=C[Si](OC(=C)C)(OC(=C)C)OC(=C)C
inactive: [1] | [2] | [5] | [6]

CN1C(=O)C[C@@H](C(=O)N[C@@H](Cc2cnc[nH]2)C(=O)N2CCC[C@H]2C(N)=O)NC1=O
inactive: [1] | [2] | [5] | [6] | [4]

O=c1[nH]c2ccc(Cl)cc2o1
not listed: [7] | [8] | [9]
inactive: all other assays above

CC[N+](CC)(CC)CCOc1cccc(OCC[N+](CC)(CC)CC)c1OCC[N+](CC)(CC)CC
inactive: [1] | [2] | [3] | [5] | [4]

CCCc1nc(C(C)(C)O)c(C(=O)OCc2oc(=O)oc2C)n1Cc1ccc(-c2ccccc2-c2nn[nH]n2)cc1
inactive: [1] | [2] | [5]

Cc1c(I)c(=O)n(-c2ccccc2)n1C
inactive: [1] | [2] | [5] | [6] | [4]

CC[C@H]1OC(=O)[C@H](C)[C@@H](O[C@H]2C[C@@](C)(OC)[C@@H](O)[C@H](C)O2)[C@H](C)[C@@H](O[C@@H]2O[C@H](C)C[C@H](N(C)C)[C@H]2O)[C@](C)(O)C[C@@H](C)[C@@H]2N[C@@H](COCCOC)O[C@@H]([C@H]2C)[C@]1(C)O
inactive: [1] | [2] | [5] | [6] | [4]

Cc1ccccc1C(N)=O
inactive: [1] | [2] | [6] | [4]

CC(=O)Nc1c(I)cc(I)c(C(=O)O)c1I
inactive: [1] | [2] | [5] | [4]

CC(C)CCCO
inactive: [1] | [2] | [4]

C[C@H](O)CN(C)C
inactive: [1] | [2] | [5] | [4]

CCC(C(=O)OCCOCCN(CC)CC)c1ccccc1 (configuration not stated)
inactive: [1] | [2] | [5] | [4]

CC(C)(c1cc(Br)c(OCC(Br)CBr)c(Br)c1)c1cc(Br)c(OCC(Br)CBr)c(Br)c1 (configuration not stated)
inactive: [1] | [3] | [5]

CC(C)CC=O
inactive: [1] | [3] | [5]

CCCCCC
inactive: [1] | [2] | [5] | [4]

C1CCC2=NCCCN2CC1
inactive: [1] | [3] | [5] | [6]

Cc1cscn1
inactive: [1] | [3]

CCC(Cc1c(I)cc(I)c(O)c1I)C(=O)O (configuration not stated)
inactive: [1] | [3] | [5]

CC(C(=O)O)c1ccc(/C=C2\CCCCC2=O)cc1 (configuration not stated)
inactive: [1] | [2] | [6] | [4]

COCCOCCOCCOCCO
inactive: [1] | [2] | [5] | [4]

CCn1cc(C(=O)O)c(=O)c2cnc(N3CCNCC3)nc21
inactive: [1] | [2] | [4]

O=C(O)COc1ccc2ccccc2c1
inactive: [1] | [2] | [5] | [6] | [4]

CC(C)(Sc1cc(C(C)(C)C)c(O)c(C(C)(C)C)c1)Sc1cc(C(C)(C)C)c(O)c(C(C)(C)C)c1
inactive: [1] | [3] | [5] | [6]
